Values joined by “and” are separate entries in the source; they are usually repeats but may differ in a detail not shown here. Equal values may be shown once. Among all 5,500 compounds or so, about 2,000 (36%) were called active. Roughly 18% stayed inconclusive and do not appear here. No stated cut-off is given here; in the data, active means normalized growth mostly below about 0.91 (no sharp cut-off); inconclusive means no clear call, values can overlap the other calls; inactive means mostly above about 0.92. This is one part of the list.
Test: chemical genetic growth profiling, strain panel (AID 1159580);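 further: tested at 20 µM; growth read once vehicle control cultures reached saturation at 30 °C; 1 = growth at the plate median or of vehicle wells; lower values mean less growth of the strain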
Conditions: growth OD

Measured: normalized growth

NCCSSCCN
inactive: S. cerevisiae deletion strains, locus YKL009W, strain mrt4, active compounds read low 1.03 | S. cerevisiae deletion strains, locus YKL068W, active compounds read low 1.01 | S. cerevisiae deletion strains, locus YKL085W, strain MDH1 (second series), active compounds read low 1.01 | S. cerevisiae deletion strains, locus YKL085W, strain MDH1, active compounds read low 1.01 | S. cerevisiae deletion strains, locus YKL160W, strain elf1, active compounds read low 0.995 | S. cerevisiae deletion strains, locus YKL190W, strain CNB1, active compounds read low 1.01 | S. cerevisiae deletion strains, locus YKR001C, strain vps1, active compounds read low 1.02 | S. cerevisiae deletion strains, locus YKR026C, strain gcn3, active compounds read low 0.993 | S. cerevisiae deletion strains, locus YKR091W, strain srl3, active compounds read low 0.993 | S. cerevisiae deletion strains, locus YLL001W, strain dnm1, active compounds read low 0.978 | S. cerevisiae deletion strains, locus YLL026W, active compounds read low 0.989 | S. cerevisiae deletion strains, locus YLL041C, strain sdh2, active compounds read low 0.997 | S. cerevisiae deletion strains, locus YLR027C, strain aat2, active compounds read low 0.99 | S. cerevisiae deletion strains, locus YLR039C, strain RIC1, active compounds read low 1.02 | S. cerevisiae deletion strains, locus YLR058C, strain SHM2, active compounds read low 1.01 | S. cerevisiae deletion strains, locus YLR102C, strain apc9, active compounds read low 0.994 | S. cerevisiae deletion strains, locus YLR113W, strain HOG1, active compounds read low 1.05 | S. cerevisiae deletion strains, locus YLR221C, strain rsa3, active compounds read low 0.998 | S. cerevisiae deletion strains, locus YLR258W, strain gsy2, active compounds read low 0.996 | S. cerevisiae deletion strains, locus YLR262C, strain YPT6 (second series), active compounds read low 0.994 | S. cerevisiae deletion strains, locus YLR262C, strain YPT6, active compounds read low 1.02 | S. cerevisiae deletion strains, locus YLR268W, strain sec22, active compounds read low 1.05 | S. cerevisiae deletion strains, locus YLR320W, strain mms22, active compounds read low 1 | S. cerevisiae deletion strains, locus YLR330W, strain CHS5, active compounds read low 1.01 | S. cerevisiae deletion strains, locus YLR342W, strain FKS1 (second series), active compounds read low 1 | S. cerevisiae deletion strains, locus YLR342W, strain FKS1, active compounds read low 0.983 | S. cerevisiae deletion strains, locus YLR357W, strain rsc2, active compounds read low 0.979 | S. cerevisiae deletion strains, locus YLR370C, strain arc18, active compounds read low 0.993 | S. cerevisiae deletion strains, locus YLR371W, strain rom2, active compounds read low 1.01 | S. cerevisiae deletion strains, locus YLR384C, strain iki3, active compounds read low 0.987 | S. cerevisiae deletion strains, locus YLR418C, strain cdc73, active compounds read low 0.999 | S. cerevisiae deletion strains, locus YML016C, strain PPZ1, active compounds read low 1 | S. cerevisiae deletion strains, locus YML032C, strain rad52, active compounds read low 1.03 | S. cerevisiae deletion strains, locus YML120C, strain ndi1, active compounds read low 0.995 | S. cerevisiae deletion strains, locus YML124C, strain tub3, active compounds read low 1 | S. cerevisiae deletion strains, locus YMR058W, strain fet3, active compounds read low 1 | S. cerevisiae deletion strains, locus YMR078C, strain ctf18, active compounds read low 1.01 | S. cerevisiae deletion strains, locus YMR125W, strain sto1, active compounds read low 1 | S. cerevisiae deletion strains, locus YMR129W, active compounds read low 1 | S. cerevisiae deletion strains, locus YMR205C, strain PFK2, active compounds read low 0.992 | S. cerevisiae deletion strains, locus YMR223W, strain ubp8, active compounds read low 0.981 | S. cerevisiae deletion strains, locus YMR231W, strain pep5, active compounds read low 1 | S. cerevisiae deletion strains, locus YMR263W, strain SAP30, active compounds read low 1.03 and 1 | S. cerevisiae deletion strains, locus YMR307W, strain GAS1, active compounds read low 0.996 | S. cerevisiae deletion strains, locus YNL067W, strain RPL9B, active compounds read low 1.03 | S. cerevisiae deletion strains, locus YNL071W, strain lat1, active compounds read low 1 | S. cerevisiae deletion strains, locus YNL128W, strain TEP1, active compounds read low 1.02 and 1 | S. cerevisiae deletion strains, locus YNL153C, strain GIM3, active compounds read low 1.03 | S. cerevisiae deletion strains, locus YNL175C, strain NOP13, active compounds read low 1 | S. cerevisiae deletion strains, locus YNL183C, strain NPR1, active compounds read low 1 | S. cerevisiae deletion strains, locus YNL197C, strain WHI3, active compounds read low 1.02 | S. cerevisiae deletion strains, locus YNL209W, strain ssb2, active compounds read low 1 | S. cerevisiae deletion strains, locus YNL224C, strain SQS1, active compounds read low 1 | S. cerevisiae deletion strains, locus YNL233W, strain BNI4, active compounds read low 1.02 | S. cerevisiae deletion strains, locus YNL248C, strain rpa49, active compounds read low 0.998 | S. cerevisiae deletion strains, locus YNL250W, strain rad50, active compounds read low 0.999 | S. cerevisiae deletion strains, locus YNL271C, strain bni1, active compounds read low 1.01 | S. cerevisiae deletion strains, locus YNL298W, strain CLA4, active compounds read low 1 | S. cerevisiae deletion strains, locus YNL307C, strain MCK1, active compounds read low 1.01 | S. cerevisiae deletion strains, locus YNL322C, strain KRE1 (second series), active compounds read low 0.998 | S. cerevisiae deletion strains, locus YNL322C, strain KRE1, active compounds read low 1.01 and 0.988 | S. cerevisiae deletion strains, locus YNR049C, strain mso1, active compounds read low 1 | S. cerevisiae deletion strains, locus YNR052C, strain pop2, active compounds read low 1 | S. cerevisiae deletion strains, locus YOL006C, strain TOP1, active compounds read low 1.08 | S. cerevisiae deletion strains, locus YOL012C, strain htz1 0.933 | S. cerevisiae deletion strains, locus YOL147C, strain pex11, active compounds read low 1 | S. cerevisiae deletion strains, locus YOR001W, strain rrp6, active compounds read low 0.989 | S. cerevisiae deletion strains, locus YOR061W, strain CKA2, active compounds read low 1.01 | S. cerevisiae deletion strains, locus YOR069W, strain VPS5, active compounds read low 1.01 | S. cerevisiae deletion strains, locus YOR070C, strain gyp1, active compounds read low 0.999 | S. cerevisiae deletion strains, locus YOR080W, strain dia2, active compounds read low 1 | S. cerevisiae deletion strains, locus YOR083W, strain WHI5 (second series), active compounds read low 1.01 | S. cerevisiae deletion strains, locus YOR083W, strain WHI5, active compounds read low 0.99 | S. cerevisiae deletion strains, locus YOR106W, strain vam3, active compounds read low 0.985 | S. cerevisiae deletion strains, locus YOR136W, strain idh2, active compounds read low 0.991 | S. cerevisiae deletion strains, locus YOR144C, strain elg1, active compounds read low 1.01 | S. cerevisiae deletion strains, locus YOR184W, strain ser1, active compounds read low 0.966 | S. cerevisiae deletion strains, locus YOR231W, strain MKK1, active compounds read low 1.09 | S. cerevisiae deletion strains, locus YOR265W, strain rbl2, active compounds read low 0.993 | S. cerevisiae deletion strains, locus YOR270C, strain vph1, active compounds read low 1.02 | S. cerevisiae deletion strains, locus YOR290C, strain snf2, active compounds read low 1.01 | S. cerevisiae deletion strains, locus YOR316C, strain cot1, active compounds read low 1.01 | S. cerevisiae deletion strains, locus YPL051W, strain arl3, active compounds read low 0.982 | S. cerevisiae deletion strains, locus YPL055C, strain LGE1, active compounds read low 0.994 | S. cerevisiae deletion strains, locus YPL078C, strain atp4, active compounds read low 0.998 | S. cerevisiae deletion strains, locus YPL106C, strain sse1, active compounds read low 0.984 | S. cerevisiae deletion strains, locus YPL240C, strain hsp82, active compounds read low 0.991 | S. cerevisiae deletion strains, locus YPL241C, strain CIN2, active compounds read low 1.01 | S. cerevisiae deletion strains, locus YPL256C, strain CLN2, active compounds read low 1.07 | S. cerevisiae deletion strains, locus YPR119W, strain clb2, active compounds read low 1.01 | S. cerevisiae deletion strains, locus YPR141C, strain kar3, active compounds read low 0.997 | S. cerevisiae deletion strains, locus YPR163C, strain tif3, active compounds read low 1.01 | S. cerevisiae deletion strains, locus YPR167C, strain met16, active compounds read low 1 | S. cerevisiae deletion strains, strain wtn01, active compounds read low 1.03 | S. cerevisiae strains, strain wild type, active compounds read low 1.01

— PubChem BioAssay AID1159580 (chemical genetic matrix, 2015)
